The supplement of paper PMC11732987, “Enantioselective OTUD7B fragment discovery through chemoproteomics screening and high-throughput optimisation” (Communications Chemistry, 2025)

Experiments:
Assay in all cases: log2 ratio of Biotin-Ahx-Ub-VS probe labelling (fragment/DMSO); higher = less target engagement (more negative = stronger competition), active = hit call of the paper (q ≤ 0.05, log2 ratio ≤ -1)
Settings in all cases: compound concentration: 200 uM; treatment time: 3 h
USP34 = USP34 (UniProt Q70CQ2)
Sequence of USP34 (Q70CQ2 whole entry, the tested form may be a part): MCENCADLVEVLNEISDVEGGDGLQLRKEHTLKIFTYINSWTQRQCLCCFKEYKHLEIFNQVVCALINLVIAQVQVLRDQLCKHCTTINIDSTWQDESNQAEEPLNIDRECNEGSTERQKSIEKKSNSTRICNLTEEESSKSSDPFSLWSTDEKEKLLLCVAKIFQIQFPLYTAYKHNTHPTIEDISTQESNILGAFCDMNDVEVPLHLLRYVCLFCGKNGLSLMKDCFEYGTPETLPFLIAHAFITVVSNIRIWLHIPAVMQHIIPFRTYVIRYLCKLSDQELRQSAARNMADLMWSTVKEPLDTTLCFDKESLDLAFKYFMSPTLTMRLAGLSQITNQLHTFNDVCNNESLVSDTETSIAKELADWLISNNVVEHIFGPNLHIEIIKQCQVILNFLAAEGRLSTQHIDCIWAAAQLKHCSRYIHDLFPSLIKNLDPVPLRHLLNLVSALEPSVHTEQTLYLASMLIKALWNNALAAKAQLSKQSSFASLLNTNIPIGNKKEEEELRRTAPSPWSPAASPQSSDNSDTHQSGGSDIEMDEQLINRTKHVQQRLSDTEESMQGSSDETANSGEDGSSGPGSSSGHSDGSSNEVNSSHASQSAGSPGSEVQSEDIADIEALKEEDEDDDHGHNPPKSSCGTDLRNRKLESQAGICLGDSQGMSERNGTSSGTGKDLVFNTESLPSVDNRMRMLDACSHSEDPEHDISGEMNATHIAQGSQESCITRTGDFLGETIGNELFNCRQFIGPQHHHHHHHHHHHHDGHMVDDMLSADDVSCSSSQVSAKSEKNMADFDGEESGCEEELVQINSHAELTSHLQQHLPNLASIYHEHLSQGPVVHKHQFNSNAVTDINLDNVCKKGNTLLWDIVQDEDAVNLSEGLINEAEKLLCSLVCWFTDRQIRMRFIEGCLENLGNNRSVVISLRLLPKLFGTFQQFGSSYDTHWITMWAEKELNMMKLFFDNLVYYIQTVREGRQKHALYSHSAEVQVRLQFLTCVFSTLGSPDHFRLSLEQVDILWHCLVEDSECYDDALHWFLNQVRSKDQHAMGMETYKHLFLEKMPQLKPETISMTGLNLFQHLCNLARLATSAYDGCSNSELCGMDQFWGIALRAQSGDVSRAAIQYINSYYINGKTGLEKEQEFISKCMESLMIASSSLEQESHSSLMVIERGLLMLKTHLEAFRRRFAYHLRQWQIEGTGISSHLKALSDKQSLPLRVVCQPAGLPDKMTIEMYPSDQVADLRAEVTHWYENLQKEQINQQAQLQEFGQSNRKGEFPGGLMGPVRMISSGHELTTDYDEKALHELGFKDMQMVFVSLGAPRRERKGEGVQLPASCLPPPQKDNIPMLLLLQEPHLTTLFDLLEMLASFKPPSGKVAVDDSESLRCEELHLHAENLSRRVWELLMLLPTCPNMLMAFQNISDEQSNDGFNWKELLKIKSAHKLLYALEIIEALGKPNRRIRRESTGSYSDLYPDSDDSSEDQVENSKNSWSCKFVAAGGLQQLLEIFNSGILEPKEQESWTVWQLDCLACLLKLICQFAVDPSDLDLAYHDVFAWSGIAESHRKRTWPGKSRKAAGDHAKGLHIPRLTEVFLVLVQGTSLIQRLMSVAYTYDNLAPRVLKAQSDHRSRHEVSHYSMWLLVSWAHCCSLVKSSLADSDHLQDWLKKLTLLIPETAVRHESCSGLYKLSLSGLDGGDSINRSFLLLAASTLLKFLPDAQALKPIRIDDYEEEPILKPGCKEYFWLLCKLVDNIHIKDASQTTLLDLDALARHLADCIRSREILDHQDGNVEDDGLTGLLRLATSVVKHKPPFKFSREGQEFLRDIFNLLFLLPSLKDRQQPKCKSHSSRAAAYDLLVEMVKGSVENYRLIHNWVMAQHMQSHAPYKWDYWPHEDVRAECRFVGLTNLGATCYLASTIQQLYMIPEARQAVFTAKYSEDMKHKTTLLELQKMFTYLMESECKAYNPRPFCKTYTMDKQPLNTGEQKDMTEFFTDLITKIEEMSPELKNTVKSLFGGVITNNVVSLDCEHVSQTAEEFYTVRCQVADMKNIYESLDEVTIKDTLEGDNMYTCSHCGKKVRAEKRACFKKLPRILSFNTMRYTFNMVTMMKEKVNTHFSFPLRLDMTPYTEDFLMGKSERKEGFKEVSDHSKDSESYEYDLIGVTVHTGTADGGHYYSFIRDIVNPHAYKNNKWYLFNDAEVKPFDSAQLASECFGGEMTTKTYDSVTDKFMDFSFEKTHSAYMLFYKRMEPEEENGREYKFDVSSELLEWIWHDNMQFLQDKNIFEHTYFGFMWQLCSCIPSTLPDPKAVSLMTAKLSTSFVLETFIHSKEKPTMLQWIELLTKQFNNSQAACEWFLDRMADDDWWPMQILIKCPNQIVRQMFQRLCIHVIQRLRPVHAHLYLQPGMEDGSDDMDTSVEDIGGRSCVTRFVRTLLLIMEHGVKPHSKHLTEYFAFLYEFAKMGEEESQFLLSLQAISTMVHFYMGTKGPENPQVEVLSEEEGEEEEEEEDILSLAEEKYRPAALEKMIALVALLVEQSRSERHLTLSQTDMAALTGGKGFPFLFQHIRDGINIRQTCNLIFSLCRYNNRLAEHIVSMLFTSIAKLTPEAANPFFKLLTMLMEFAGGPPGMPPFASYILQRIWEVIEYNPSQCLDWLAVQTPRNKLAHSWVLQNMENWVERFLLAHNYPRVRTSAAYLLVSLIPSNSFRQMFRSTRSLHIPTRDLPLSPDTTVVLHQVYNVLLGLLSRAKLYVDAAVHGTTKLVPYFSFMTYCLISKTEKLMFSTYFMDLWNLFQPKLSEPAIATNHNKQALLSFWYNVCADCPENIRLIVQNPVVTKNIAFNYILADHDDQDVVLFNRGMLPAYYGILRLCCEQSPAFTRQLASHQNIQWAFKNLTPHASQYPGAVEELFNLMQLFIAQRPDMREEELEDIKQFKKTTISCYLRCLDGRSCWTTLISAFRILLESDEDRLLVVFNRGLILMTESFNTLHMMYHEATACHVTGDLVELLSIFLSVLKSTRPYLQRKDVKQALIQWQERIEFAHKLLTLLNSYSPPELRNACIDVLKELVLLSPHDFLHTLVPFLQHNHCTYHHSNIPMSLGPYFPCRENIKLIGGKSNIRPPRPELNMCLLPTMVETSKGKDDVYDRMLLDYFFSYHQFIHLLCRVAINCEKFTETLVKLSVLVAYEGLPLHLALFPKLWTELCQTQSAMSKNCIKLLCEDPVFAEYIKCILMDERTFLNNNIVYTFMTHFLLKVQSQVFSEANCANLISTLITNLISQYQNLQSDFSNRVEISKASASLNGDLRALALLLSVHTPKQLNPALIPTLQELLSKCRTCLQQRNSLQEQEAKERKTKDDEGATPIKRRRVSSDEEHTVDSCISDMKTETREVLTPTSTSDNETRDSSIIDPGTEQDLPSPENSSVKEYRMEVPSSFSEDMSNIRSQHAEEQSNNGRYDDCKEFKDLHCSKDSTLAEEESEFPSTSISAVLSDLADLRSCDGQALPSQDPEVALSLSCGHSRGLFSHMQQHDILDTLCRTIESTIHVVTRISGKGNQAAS
How it was run: (§1)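 Each value is an average log2 ratio of fragment to vehicle, tested by unpaired t-test. The underlying Spectronaut label-free quantities were global-median-normalised, and only proteins with ≥2 unique peptides were included. Triplicate HEK293T lysate samples (495 µg) were exposed to fragment at 200 µM or vehicle for 3 h, then to Biotin-Ahx-Ub-VS at 0.5 µM final for 1 h, before NeutrAvidin enrichment of labelled DUBs, LysC and trypsin digestion, and diaPASEF LC-MS/MS.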

USP36 = molecular target: T1, USP36 (UniProt Q9P275)
T1 sequence (whole entry): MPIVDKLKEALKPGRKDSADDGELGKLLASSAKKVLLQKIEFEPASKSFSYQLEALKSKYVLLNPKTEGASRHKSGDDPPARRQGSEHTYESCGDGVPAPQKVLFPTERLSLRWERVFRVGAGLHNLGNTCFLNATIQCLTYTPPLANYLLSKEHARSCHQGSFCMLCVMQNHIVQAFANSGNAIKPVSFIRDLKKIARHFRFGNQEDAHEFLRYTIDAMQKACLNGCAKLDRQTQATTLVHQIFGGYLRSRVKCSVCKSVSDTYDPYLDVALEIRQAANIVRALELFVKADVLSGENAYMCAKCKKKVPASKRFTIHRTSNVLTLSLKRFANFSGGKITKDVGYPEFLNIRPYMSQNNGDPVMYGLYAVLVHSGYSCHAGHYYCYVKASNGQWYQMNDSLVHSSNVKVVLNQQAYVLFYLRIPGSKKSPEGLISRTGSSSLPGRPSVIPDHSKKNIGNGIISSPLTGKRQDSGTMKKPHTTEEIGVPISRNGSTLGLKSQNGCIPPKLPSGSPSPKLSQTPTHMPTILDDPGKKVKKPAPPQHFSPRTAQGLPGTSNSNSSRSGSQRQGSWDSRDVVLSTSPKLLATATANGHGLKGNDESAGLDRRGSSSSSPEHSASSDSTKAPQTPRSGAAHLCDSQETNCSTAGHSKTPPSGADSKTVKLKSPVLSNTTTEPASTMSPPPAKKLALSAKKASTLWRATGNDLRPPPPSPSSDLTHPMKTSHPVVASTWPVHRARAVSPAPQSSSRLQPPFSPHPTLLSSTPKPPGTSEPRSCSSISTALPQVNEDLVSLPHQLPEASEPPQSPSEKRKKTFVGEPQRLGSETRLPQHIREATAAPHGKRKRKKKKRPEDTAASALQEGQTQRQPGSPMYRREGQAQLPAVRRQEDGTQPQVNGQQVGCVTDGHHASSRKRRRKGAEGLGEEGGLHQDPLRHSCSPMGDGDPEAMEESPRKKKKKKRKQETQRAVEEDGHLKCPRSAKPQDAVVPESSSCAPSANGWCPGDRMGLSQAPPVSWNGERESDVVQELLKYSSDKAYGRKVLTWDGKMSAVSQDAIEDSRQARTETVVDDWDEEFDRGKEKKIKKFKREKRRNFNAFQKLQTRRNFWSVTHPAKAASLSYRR
How it was run: as §1

USP38 = molecular target: T2, USP38 (UniProt Q8NB14)
T2 sequence (whole entry): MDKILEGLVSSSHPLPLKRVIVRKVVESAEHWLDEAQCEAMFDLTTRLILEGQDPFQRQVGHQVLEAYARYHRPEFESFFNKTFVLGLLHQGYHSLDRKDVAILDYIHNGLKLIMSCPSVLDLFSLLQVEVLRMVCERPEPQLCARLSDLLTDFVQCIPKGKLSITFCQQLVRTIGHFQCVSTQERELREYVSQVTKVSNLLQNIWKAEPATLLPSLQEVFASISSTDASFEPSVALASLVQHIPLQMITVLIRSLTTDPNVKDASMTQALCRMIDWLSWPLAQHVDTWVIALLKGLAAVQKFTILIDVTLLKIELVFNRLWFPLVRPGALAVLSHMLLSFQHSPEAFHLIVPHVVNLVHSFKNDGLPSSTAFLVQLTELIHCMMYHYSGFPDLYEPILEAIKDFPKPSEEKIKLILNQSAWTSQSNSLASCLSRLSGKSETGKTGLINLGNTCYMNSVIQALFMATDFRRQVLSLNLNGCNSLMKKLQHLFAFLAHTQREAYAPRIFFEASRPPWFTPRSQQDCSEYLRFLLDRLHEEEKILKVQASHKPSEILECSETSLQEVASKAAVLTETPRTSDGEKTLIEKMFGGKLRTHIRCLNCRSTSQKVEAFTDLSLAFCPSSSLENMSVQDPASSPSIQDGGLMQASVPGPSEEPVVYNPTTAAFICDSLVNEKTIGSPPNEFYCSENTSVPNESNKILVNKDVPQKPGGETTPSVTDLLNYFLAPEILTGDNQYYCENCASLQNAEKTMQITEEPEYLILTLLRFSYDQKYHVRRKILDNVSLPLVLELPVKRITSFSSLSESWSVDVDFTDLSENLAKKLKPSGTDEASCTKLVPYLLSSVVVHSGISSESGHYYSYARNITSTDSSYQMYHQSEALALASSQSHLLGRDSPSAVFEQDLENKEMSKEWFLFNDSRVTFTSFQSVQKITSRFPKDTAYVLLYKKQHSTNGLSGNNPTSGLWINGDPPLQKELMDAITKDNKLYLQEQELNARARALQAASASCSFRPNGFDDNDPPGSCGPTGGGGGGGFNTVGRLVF
How it was run: as §1

USP39 = molecular target: T3, USP39 (UniProt Q53GS9)
T3 sequence (whole entry): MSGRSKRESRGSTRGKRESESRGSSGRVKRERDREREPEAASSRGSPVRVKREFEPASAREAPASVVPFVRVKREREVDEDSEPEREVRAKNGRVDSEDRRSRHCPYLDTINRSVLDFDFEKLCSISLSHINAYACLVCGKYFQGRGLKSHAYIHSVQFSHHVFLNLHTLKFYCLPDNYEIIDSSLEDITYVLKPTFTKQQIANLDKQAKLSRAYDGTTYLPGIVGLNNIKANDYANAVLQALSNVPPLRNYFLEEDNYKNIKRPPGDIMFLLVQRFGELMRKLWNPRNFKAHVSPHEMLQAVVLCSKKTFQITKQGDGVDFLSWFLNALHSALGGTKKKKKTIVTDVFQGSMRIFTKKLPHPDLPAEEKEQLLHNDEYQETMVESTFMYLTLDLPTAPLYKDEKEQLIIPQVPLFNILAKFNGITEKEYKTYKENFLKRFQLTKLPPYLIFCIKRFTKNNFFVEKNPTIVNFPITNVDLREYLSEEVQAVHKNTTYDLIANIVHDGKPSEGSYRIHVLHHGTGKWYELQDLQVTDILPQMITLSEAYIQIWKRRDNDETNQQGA
How it was run: as §1

USP4 = molecular target: T4, USP4 (UniProt Q13107)
T4 sequence (whole entry): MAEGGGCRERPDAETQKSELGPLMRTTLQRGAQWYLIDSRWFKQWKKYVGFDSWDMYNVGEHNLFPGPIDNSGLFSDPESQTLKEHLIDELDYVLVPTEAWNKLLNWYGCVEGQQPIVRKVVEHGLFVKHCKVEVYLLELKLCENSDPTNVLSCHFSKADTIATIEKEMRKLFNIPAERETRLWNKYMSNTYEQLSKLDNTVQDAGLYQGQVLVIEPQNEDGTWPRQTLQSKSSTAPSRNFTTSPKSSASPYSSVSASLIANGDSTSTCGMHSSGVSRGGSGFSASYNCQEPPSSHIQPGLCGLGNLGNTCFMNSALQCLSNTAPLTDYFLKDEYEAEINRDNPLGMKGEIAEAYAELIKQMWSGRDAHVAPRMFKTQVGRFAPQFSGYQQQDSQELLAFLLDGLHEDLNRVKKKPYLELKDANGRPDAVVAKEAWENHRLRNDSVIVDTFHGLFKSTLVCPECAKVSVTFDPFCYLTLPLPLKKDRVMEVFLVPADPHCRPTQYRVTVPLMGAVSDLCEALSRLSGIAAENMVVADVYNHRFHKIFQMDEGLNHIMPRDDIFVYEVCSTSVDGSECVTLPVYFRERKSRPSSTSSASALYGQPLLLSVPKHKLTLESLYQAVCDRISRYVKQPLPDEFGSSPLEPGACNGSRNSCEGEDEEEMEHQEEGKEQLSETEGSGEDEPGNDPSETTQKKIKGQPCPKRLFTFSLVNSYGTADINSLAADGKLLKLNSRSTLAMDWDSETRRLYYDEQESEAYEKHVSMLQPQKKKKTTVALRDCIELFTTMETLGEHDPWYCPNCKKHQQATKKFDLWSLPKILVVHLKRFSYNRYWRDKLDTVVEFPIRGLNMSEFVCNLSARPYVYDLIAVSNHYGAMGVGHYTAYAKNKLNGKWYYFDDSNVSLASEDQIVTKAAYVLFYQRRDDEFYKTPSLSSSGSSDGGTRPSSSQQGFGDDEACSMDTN
How it was run: as §1

Measured: log2 ratio of Biotin-Ahx-Ub-VS probe labelling

Cc1noc(N2CCN(C(=O)CCl)CC2)n1.Cl
inactive: USP34 0.028 | USP36 -0.0365 | USP38 -0.0491 | USP39 0.251 | USP4 0.0534
